An excerpt weighted towards active compounds, which were near 19% of everything screened.
TDP1 block: qHTS Assay for Inhibitors of Tyrosyl-DNA Phosphodiesterase (TDP1). Tyrosyl-DNA phosphodiesterase 1 (Homo sapiens), Q9NUW8. recombinant TDP1, AlphaScreen DNA substrate cleavage. Potency, µM (top dose mostly 130 µM), for the others: at the top dose activity change, negative = inhibition, hits mostly inhibitors. actives 0.28% (n = 350,000). AID 485290, 2010; further: nearly all actives have a fitted effect of over 40% in size
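Recombinant human Tdp1 (E. coli-expressed, 1 nM final) preincubated with compounds 15 min at room temperature, then 5'-biotin/3'-phosphotyrosine-FITC DNA substrate (15 nM final) added for 5 min. AlphaScreen beads (10 ug/ml final) added 10 min; cleavage lowers signal.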
VP16 counter: VP16 counterscreen qHTS for inhibitors of ROR gamma transcriptional activity; Drosophila S2 Gal4-VP16 UAS-luciferase, luminescence, 20 h; Potency, µM (top dose mostly 53.6 µM), inactives show at the highest dose activity, negative = inhibition, actives largely listed as inhibitors; actives 3.5% (n = 310,000); AID 2546, 2010;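 further: Gal4-VP16 expression switched on by copper sulfate through the metallothionein promoter; nearly all actives have a fitted effect of over 50% in size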
DT40 TDP1 CPT: qHTS for Inhibitors of human tyrosyl-DNA phosphodiesterase 1 (TDP1): qHTS in cells in presence of CPT | chicken DT40 Tdp1-/-;hTDP1 cells + 20 nM CPT, ATP luminescence, 48 h | Potency, µM (doses to about 46.2 µM), for inactives: at the top dose activity change, negative = growth inhibition, most hits filed as inhibitors | actives 12% (n = 420,000) | AID 686979, 2013; further: nearly all actives have a fitted effect of over 55% in size
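Chicken DT40 Tdp1-/- cells stably complemented with human TDP1 were seeded at 400 cells/well in medium containing 20 nM camptothecin, exposed to pin-transferred compounds, and grown at 37 °C for at least 48 hr. Viability was read as ATP luminescence.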
RORgamma inh: qHTS for inhibitors of ROR gamma transcriptional activity; AID 2551, 2010; actives 5.4% (n = 310,000); Drosophila S2 Gal4-RORgamma UAS-luciferase reporter, 20 h; Potency, µM (titrated, usually from 53.6 µM), for the others: at the highest dose activity change, negative = inhibition, hits mostly inhibitors; further: nearly all actives have a fitted effect of over 60% in size
Target sequence (P51450 whole entry, looked up, the tested form may be a part): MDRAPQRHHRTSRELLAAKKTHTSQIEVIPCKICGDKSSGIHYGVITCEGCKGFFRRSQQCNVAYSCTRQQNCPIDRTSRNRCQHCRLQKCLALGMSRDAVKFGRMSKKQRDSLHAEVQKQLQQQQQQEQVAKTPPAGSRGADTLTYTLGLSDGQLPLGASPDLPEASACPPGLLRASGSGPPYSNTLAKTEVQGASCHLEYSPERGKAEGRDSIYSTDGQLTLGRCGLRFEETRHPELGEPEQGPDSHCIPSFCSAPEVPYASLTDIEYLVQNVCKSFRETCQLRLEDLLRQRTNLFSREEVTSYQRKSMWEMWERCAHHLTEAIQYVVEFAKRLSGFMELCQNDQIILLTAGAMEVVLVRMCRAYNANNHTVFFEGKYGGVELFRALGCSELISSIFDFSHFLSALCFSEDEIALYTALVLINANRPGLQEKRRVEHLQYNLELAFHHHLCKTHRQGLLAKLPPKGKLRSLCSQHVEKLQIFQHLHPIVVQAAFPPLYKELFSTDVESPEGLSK
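Stable Schneider cell line, Gal4 DNA-binding domain fused to ROR gamma, UAS-luciferase. Cmpd 1 hr RT → CuSO4 700 uM final → 20 hr RT → luciferase reagent 10 min → luminescence.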
TDP1 cell noCPT: qHTS for Inhibitors of human tyrosyl-DNA phosphodiesterase 1 (TDP1): qHTS in cells in absence of CPT; actives 15% (n = 420,000); Potency, µM (titrated, usually from 46.2 µM), without a hit: top-dose activity change, negative = growth inhibition, usual class: inhibitors; DT40 Tdp1-/- hTDP1 cells, no CPT, ATP luminescence, 48 h; further: nearly all actives have a fitted effect of over 55% in size
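Luminescent ATP content (CellTiter-Glo) served as the growth readout. Knockout chicken DT40 cells expressing human TDP1 were exposed to compounds without camptothecin for a minimum 48 hr at 37 °C.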
An asterisk follows results filed as active; u = inconclusive; x = no result given; [ ] = remark or other dose. The call rests on the fitted dose curve; in most records, active means well fitted curve in the direction sought with a large enough effect; inconclusive means small, poorly fitted or top-dose-only effect, or another doubt; inactive means no such curve, though single readings can be large; an effect the other way counts as inactive or inconclusive. On the % scale 0 is the no-effect control and ±100 the full control effect; potency means the concentration at half of the fitted maximal effect.

SMILES | TDP1 block | VP16 counter | DT40 TDP1 CPT | RORgamma inh | TDP1 cell noCPT
O=C1CC(SCc2nc3ccccc3[nH]2)C(=O)N1c1cccc(Cl)c1 (centres undefined) | x | 12.6µM* | u | 10µM* | 13µM*
CCOCCCNC(=O)c1ccc2c(c1)N=C(CC)c1cc(Br)ccc1S2 | 5.3% | -1.9%[10 µM] | 0.0366µM* | 27.4% | 0.0326µM*
CCOCC(=O)N1CCN(c2cccc(Cl)c2)CC1 | -2.7% | 15.1%[10 µM] | -11.0% | 4.0% | u
C[C@H](O)CO[C@H]1[C@H]2O[C@H]3[C@H](O)[C@@H](O)[C@@H](O[C@H]4[C@H](O)[C@@H](O)[C@@H](O[C@H]5[C@H](O)[C@@H](O)[C@@H](O[C@H]6[C@H](O)[C@@H](OC[C@H](C)O)[C@@H](O[C@H]7[C@H](O)[C@@H](OC[C@H](C)O)[C@@H](O[C@H]8[C@H](O)[C@@H](O)[C@@H](O[C@@H]([C@@H]1O)[C@@H](CO)O2)O[C@@H]8CO)O[C@@H]7CO)O[C@@H]6CO)O[C@@H]5CO)O[C@@H]4CO)O[C@@H]3CO | 6.5%[56.1 µM] | -1.3% | -6.9% | -0.5% | -4.8%
Cc1cc(-c2ccccc2)nc2[nH]n(-c3ccccc3)c(=O)c12 | 7.0% | 15.9% | u | 6.7% | -8.0%
CC(=O)N1c2c(cc(Br)cc2S(=O)(=O)N2CCN(c3cc(C)ccc3C)CC2)CC1C (centres undefined) | 0.0% | x | 16.4µM* | x | 14.6µM*
CNC(=S)NNC(=O)c1cccn(Cc2ccc(Cl)cc2Cl)c1=O | 9.8% | -4.4% | x | 37.4% | x
COc1cc(CN2CCCC(C(=O)Nc3ccccc3Oc3cccnc3)C2)ccc1F (centres undefined) | 6.0% | -0.2% | u | 33.2% | 16.4µM*
C=CCn1c(C)cc(C(=O)COc2nncc3ccccc23)c1C | -3.0% | u | 8.2µM* | 39.2% | 7.31µM*
O=c1c2ccc(Cl)cc2[nH]c(=S)n1CCCN1CCOCC1 | 7.0% | u | u | 7.94µM* | u
Cc1ccc(S(=O)(=O)/N=C2\C=C(NS(=O)(=O)c3ccccc3)C(=O)c3ccccc32)c(C)c1 | x | x | 14.6µM* | x | u
Cn1c(=O)c2c(SCC(=O)N3CCOCC3)nc(-c3ccccc3F)nc2n(C)c1=O | 3.7% | 1.5% | -12.4% | 6.3% | u
CC(C)CN(C(=O)C1CC1)C1CCS(=O)(=O)C1 (centres undefined) | x | x | 24.9% | x | -1.0%
CN(CC(=O)Nc1ccccc1Br)C(=O)CNC(=O)C1CCCCC1 | 2.1% | x | -15.6% | x | -19.2%
O=C(Cc1cccc2ccccc12)OCn1nnc2ccccc2c1=O | -1.1% | -9.9% | -8.0% | -4.5% | -4.4%
Cc1c(Cl)cccc1NC(CC(=O)c1ccccc1)C(=O)OCC(=O)c1cccs1 (centres undefined) | 0.0% | 7.94µM* | u | 11.2µM* | u
Cn1c(=O)c2sccc2n(Cc2ccccc2)c1=O | x | -0.9% | -14.1% | 9.6% | -12.7%
CCN(CC)c1ccc(NC(=O)CSc2nc(-c3cccs3)cc(C(F)(F)F)n2)cc1 | 4.2% | x | u | x | u
CCCCc1c(C)c(C#N)c2nc3ccccc3n2c1Cl | 4.4% | -6.2% | x | -43.1% | x
Cc1cc2oc(=O)cc(CN3CCOCC3)c2cc1C(C)C | 0.3% | -3.9% | -9.0% | -7.3% | u
Cc1ccc(/C=C/C(=O)c2ccccc2)cc1 | 2.0% | -22.2% | u | -8.8% | u
COc1cc(Nc2nc3ccccc3n3nnnc23)cc(OC)c1OC | 7.4% | 5.0% | 8.2µM* | -1.4% | 9.2µM*
CCOC(=O)c1c(C)[nH]c(C(C)=NNC(=O)c2cccs2)c1C | 0.1% | x | 11.6µM* | x | 6.51µM*
O=[N+]([O-])c1cc2c(cc1/C=N/n1cnnc1)OCO2 | 2.3% | -10.1% | 0.3% | -0.2% | -7.8%
COc1ccc(OC)c(NC(=O)COC(=O)c2c3c(nc4ccccc24)CCCC3)c1 | 4.0% | -21.1% | 23.1µM* | -0.6% | 20.6µM*
SMILES | TDP1 block | VP16 counter | DT40 TDP1 CPT | RORgamma inh | TDP1 cell noCPT
O=C1CC(N2CCN(c3ccccn3)CC2)C(=O)N1c1ccc(F)cc1 (centres undefined) | 4.6% | 7.6% | -9.1% | -9.3% | -12.3%
C=CC[C@@H](CC(=O)N(CCO)Cc1ccccc1)C(=O)N[C@H](COC(=O)[C@@H](CC=C)Cc1ccc(F)cc1)Cc1c[nH]c2ccccc12 | 4.5% | x | u | x | u
CS(=O)(=O)N1CCN(c2ccc(NC(=O)c3ccc(Br)o3)cc2)CC1 | 5.3% | 4.0%[0.365 µM] | -23.3% | -22.6% | 2.5%
CC(CC(=O)NC1CCSC1=O)c1ccccc1 (centres undefined) | 1.1% | x | -7.7% | -21.9%[0.365 µM] | -3.8%
COc1cc(/C=N/NC(=O)c2cc(-c3cccc(OC(C)C)c3)nc3ccccc23)ccc1O | x | x | u | x | 2.06µM*
Cc1ccc2[nH]c(=O)c3cc(C(=O)N4CCN(C(=O)c5ccco5)CC4)sc3c2c1 | 56.2µM* | 6.6% | u | 26.6% | -14.5%
CCCN1C(=O)/C(=C/c2nc3ccccc3c(=O)[nH]2)c2cc(C)ccc21 | 8.9% | -13.9% | 20.6µM* | 19.3% | 8.2µM*
O=c1/c(=C\c2ccc(F)cc2)sc2n1CCCN=2 | 7.2% | 4.6% | u | u | u
CCCNC(=O)C1(C)CCN(Cc2cc(C(F)(F)F)ccc2Cl)C1 (centres undefined) | x | x | 23.1µM* | x | 14.6µM*
Cc1ccc2nc(NC(=O)C3CCN(c4ncnc5sc(C)c(C)c45)CC3)sc2c1 | 1.9% | -6.3% | 13µM* | 27.8% | u
C=CC[C@H](CC(=O)N(CCO)Cc1ccccc1)C(=O)N[C@H](C)COC(=O)[C@@H](CC=C)CC(=O)OC(C)(C)C | 0.4% | x | u | x | 18.4µM*
O=C(c1ccccc1)c1cnc2ccc(Cl)cc2c1N1CCOCC1 | 4.6% | -5.2% | -0.2% | 0.9% | -7.1%
COc1ccc2cc3cc(C(=O)NCCc4ccccc4)sc3nc2c1Cl | -0.6% | x | 11.6µM* | x | 16.4µM*
COc1ccc(C=C2OC(=O)C(C(C)=O)=C2O)cc1 | x | x | u | x | 16.4µM*
Cn1c(=O)n(C)c2cc(CNCc3ccccc3)ccc21 | -0.5% | x | -1.9% | x | -18.5%
O=C1CC(c2ccco2)CC2=C1C1c3ccccc3C(=O)N1c1ccccc1N2 (centres undefined) | 7.7% | 1.8% | u | 21.1% | 23.1µM*
CSCC[C@H](NC(=O)c1cccs1)C(=O)N1CCC2(CC1)NCCc1[nH]cnc12 | 3.0% | -6.8% | -2.1% | 0.0% | 1.6%
c1ccc(CSc2ccc3nnc(-c4ccccn4)n3n2)cc1 | 4.8% | 11.6% | u | 0.9% | 20.6µM*
COCCCNC(=O)C1CCN(C(=O)c2cc3sccc3n2Cc2ccc(F)cc2)CC1 | 0.7% | -4.1% | u | 19.6% | u
O=C1CCCC/C1=C/Nc1ccc(S(=O)(=O)Nc2ncccn2)cc1 | 4.9% | -0.1% | -7.1% | u | -19.3%
COc1ccc(/C=C/c2nccc3ccccc23)cc1OC | x | x | 11.2µM* | x | 14.1µM*

High-throughput results (PubChem)
